The whole screen tested about 310,000 compounds, of which about 14,000 (4.5%) showed an effect of 50% or more. The effect is printed as a negative number. What follows is part of a selection rich in strong results, with near analogues and random picks from the rest.
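Note: peak tail current of the secondary pulse compared with the same well before compound.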

human ether-à-go-go-related gene (hERG) potassium channel, sequence (Q12809 whole entry, looked up): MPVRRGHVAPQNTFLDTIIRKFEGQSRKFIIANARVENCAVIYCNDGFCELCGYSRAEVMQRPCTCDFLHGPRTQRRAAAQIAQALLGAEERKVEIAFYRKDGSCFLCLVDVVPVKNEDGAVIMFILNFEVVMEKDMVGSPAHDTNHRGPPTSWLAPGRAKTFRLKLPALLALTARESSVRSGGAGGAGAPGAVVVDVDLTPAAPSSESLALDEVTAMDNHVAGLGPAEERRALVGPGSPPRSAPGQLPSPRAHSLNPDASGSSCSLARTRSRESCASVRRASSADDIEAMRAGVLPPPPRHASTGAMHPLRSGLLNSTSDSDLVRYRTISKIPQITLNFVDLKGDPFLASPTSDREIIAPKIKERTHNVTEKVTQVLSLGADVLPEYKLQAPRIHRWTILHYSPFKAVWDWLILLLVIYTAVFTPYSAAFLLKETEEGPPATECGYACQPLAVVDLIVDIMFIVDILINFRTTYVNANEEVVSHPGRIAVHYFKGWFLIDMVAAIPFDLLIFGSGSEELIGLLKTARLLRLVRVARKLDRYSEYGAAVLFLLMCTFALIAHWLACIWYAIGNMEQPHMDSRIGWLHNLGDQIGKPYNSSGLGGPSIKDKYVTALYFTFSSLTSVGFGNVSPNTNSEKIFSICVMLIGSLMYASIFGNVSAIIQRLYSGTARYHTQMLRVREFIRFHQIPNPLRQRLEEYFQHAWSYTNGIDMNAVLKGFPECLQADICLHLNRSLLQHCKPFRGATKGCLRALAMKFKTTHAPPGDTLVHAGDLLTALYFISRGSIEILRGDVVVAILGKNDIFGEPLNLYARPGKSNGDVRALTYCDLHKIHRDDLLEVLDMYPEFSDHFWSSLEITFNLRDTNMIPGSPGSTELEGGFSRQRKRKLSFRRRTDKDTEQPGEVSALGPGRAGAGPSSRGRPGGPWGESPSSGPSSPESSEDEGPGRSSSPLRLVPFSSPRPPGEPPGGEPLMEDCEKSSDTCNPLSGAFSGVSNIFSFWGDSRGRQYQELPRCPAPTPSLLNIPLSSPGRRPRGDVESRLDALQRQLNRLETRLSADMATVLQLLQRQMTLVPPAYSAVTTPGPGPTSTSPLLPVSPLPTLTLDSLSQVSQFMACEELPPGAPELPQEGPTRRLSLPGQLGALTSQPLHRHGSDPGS

This assay concerns the target human ether-à-go-go-related gene (hERG) potassium channel (human, UniProt Q12809). As to the kind of experiment: primary screen, population patch clamp on CHO cells stably expressing hERG; higher = less effect of the substance.
`Cc1cnc(C(=O)N2CCc3c([nH]c4ccccc34)C2c2ccc(F)cc2)cn1` (centres unmarked): the “hERG current change (%, negative = inhibition) at 10uM” value was -39.8%. On to `O=[N+]([O-])c1ccc(N2CCN(S(=O)(=O)c3ccccc3)CC2)c2cccnc12`, for which the “hERG current change (%, negative = inhibition) at 10uM” value was -76.8%. Consider `CCOc1ccc(C(=O)N2CCN(c3ncccn3)CC2)cc1`, for which the “hERG current change (%, negative = inhibition) at 10uM” value was -9.8%.

For `COc1ccc(N2CCN(C(=O)CCS(=O)(=O)c3cccc4nsnc34)CC2)cc1`, the “hERG current change (%, negative = inhibition) at 10uM” value is listed as -23.9%.

With `O=C(Nc1nnc(-c2cccs2)o1)C1CC1`, the “hERG current change (%, negative = inhibition) at 10uM” value was 3.93%. As for `CCOc1ccc(/C(O)=C2/C(=O)C(=O)N(CCN(CC)CC)C2c2ccco2)cc1` (centres unmarked), the figure is -10%. Regarding `COCCN=c1scc(C)n1/N=C/C1CC2C=CC1C2` (centres unmarked), the “hERG current change (%, negative = inhibition) at 10uM” value was -55%. As for `CCOC(=O)c1nnn2c1nc(N1CCN(C)CC1)c1ccccc12`, the figure is -4.25%; as for `Cc1c(CCO)c(=O)[nH]n1C(=O)c1c(F)cccc1F`, -1.76%. Under `CCCCn1c(N)c(S(=O)(=O)c2ccc(C)cc2)c2nc3ccccc3nc21` stands -0.298%. With `Cc1ccccc1OCC(=O)NNC(=O)c1cc(S(=O)(=O)N(C)C)ccc1N1CCCC1`, the “hERG current change (%, negative = inhibition) at 10uM” value is listed as 0.0569%. On to `COc1ccccc1-c1nc2n(n1)C(c1cccs1)C(C(=O)Nc1cccnc1)=C(C)N2` (centres unmarked), for which the “hERG current change (%, negative = inhibition) at 10uM” value was -31.7%. Under `Cc1nc2ccc(S(=O)(=O)NCC(=O)NCCc3ccc(Cl)cc3)cc2s1` stands 28.3%. As for `COC(=O)c1ccc(NC(=O)CN2CCN(CCO)CC2)cc1.Cl`, the figure is -5.29%. Take `COc1ccc([C@H]2CC(=O)C=C(c3cccc(CO)c3)C2)cc1`: the “hERG current change (%, negative = inhibition) at 10uM” value is -59.3%. Under `CCO[C@H]1OC(C(=O)NCc2ccccc2)=C[C@@H](c2cn(C(C)=O)c3ccccc23)[C@@H]1CCCO` stands -64.3%; under `CCN(CC(=O)NCc1cccs1)S(=O)(=O)c1ccc(NC(C)=O)cc1`, -7.22%; under `CC(=O)Nc1c(C(=O)c2ccccc2)oc2ccccc12`, -10.3%. Under `Cc1ccc2c(c1)C1CN(C)CCC1N2C(=O)/C=C/c1ccc2c(c1)OCO2` (centres unmarked) stands -62.6%; under `Cc1ccc(CN2CCN(CC(=O)N/N=C/c3c[nH]c4ccccc34)CC2)cc1`, -36.3%; under `O=C(Cn1c(SCC(=O)N2CCCc3ccccc32)nc2ccccc21)N1CCCC1`, -13.2%.

As to `O=C(CN1CCc2ccccc2C1)Nc1ccccc1C(=O)NC1CC1`, the “hERG current change (%, negative = inhibition) at 10uM” value was -24.5%. Regarding `OC(COC(c1ccccc1)c1ccccc1)CN1CCCCC1` (centres unmarked), the “hERG current change (%, negative = inhibition) at 10uM” value is -62.9%. As for `O=C(Cn1cnc2c(nnn2Cc2ccccc2)c1=O)NCc1ccccc1Cl`, the figure is 5.76%; as for `Cc1cccc(C)c1NC(=O)CN(C)C(=O)c1ccc(-c2cccc(C(F)(F)F)c2)o1`, -12.5%.

On to `CCCCCn1c(N)c(-c2nc3ccccc3s2)c2c([N+](=O)[O-])nn(CC)c(=O)c21`, for which the “hERG current change (%, negative = inhibition) at 10uM” value is 5.78%. Regarding `CCCNC(=O)C1(CC2CC(c3ccccc3)=NO2)CCN(C(=O)c2ccccc2)CC1` (centres unmarked), the “hERG current change (%, negative = inhibition) at 10uM” value is given as -68.9%. Under `CCOC(=O)C1(Cc2ccccc2C(F)(F)F)CCN(C2CCC2)CC1` stands -36.6%; under `Cc1cc(C[n+]2cc(Cl)ccc2N)c2ncccc2c1.[Br-]`, -48.1%; under `CC1CCCCN1CCNC(=O)CN1C(=O)CSc2ccc(S(=O)(=O)N3CCCCC3)cc21` (centres unmarked), -17.6%. On to `CN(C)CCNC(C(=O)Nc1cccc(C(F)(F)F)c1)c1ccccc1.O=C(O)C(=O)O` (centres unmarked), for which the “hERG current change (%, negative = inhibition) at 10uM” value is given as -56.7%. Under `COc1ccc(-c2nc(CS(=O)CC(=O)NC3CCCCCC3)c(C)o2)cc1` (centres unmarked) stands 10.6%; under `O=C(NC1CCCCC1)C1CCCN1S(=O)(=O)c1ccc(F)cc1` (centres unmarked), -0.938%; under `CCN(CC(=O)NCc1cccs1)S(=O)(=O)c1cccc(Br)c1`, 11.9%.

On to `Cc1c[n+]([O-])n(-c2ccc(C(=O)O)cc2)n1`, for which the “hERG current change (%, negative = inhibition) at 10uM” value was 0.473%.

Turning to `COC(=O)CC1c2cc(OC)c(OC)cc2CC(=O)c2cc(OC)c(OC)cc21` (centres unmarked), the “hERG current change (%, negative = inhibition) at 10uM” value stood at 6.73%. As for `CCn1c(=S)ccc2ccc(OC)cc21`, the figure is -0.453%; as for `Cn1c(=O)n(C)c2cc(NS(=O)(=O)c3ccc(F)cc3)ccc21`, 1.38%; as for `COc1ccc(C(CNC(=O)COc2ccccc2)N2CCCCC2)cc1` (centres unmarked), -29.3%.

As to `C=CCn1c(SCC(=O)N2CCN(c3ccc(F)cc3)CC2)nnc1-c1cccs1`, the “hERG current change (%, negative = inhibition) at 10uM” value was -68.9%. As for `COC(=O)c1ccccc1NC(=S)N1CCN(C2CCCCC2)CC1`, the figure is -22.4%. Under `CC/C(=N\NC(=O)Nc1ccccc1)c1c(O)n(Cc2ccccc2)c(=O)[nH]c1=O` stands 3.1%; under `COCCN(C(=O)c1ccccc1F)c1nc(-c2ccc(OC)cc2)cs1`, 16.7%. Regarding `COC(=O)c1ccc(N2CCN(C)CC2)c(NC(=O)COc2cccc(C)c2)c1`, the “hERG current change (%, negative = inhibition) at 10uM” value is -18.9%.

As for `CCc1ccc(NC(=O)CSc2nc3ccccc3c(=O)n2CCCC(=O)NCCCN2CCOCC2)cc1`, the “hERG current change (%, negative = inhibition) at 10uM” value is on record as -66.6%. For `C=CCN1C(=O)c2ccc(C(=O)N(C)CC(=O)Nc3ccccc3Br)cc2C1=O`, the “hERG current change (%, negative = inhibition) at 10uM” value stood at 4.17%. For the molecule `Cc1nn(S(=O)(=O)c2ccc(Cl)cc2)c(C)c1S(=O)(=O)N1CCOCC1`, the “hERG current change (%, negative = inhibition) at 10uM” value is on record as 20.9%. As for `CN(C)S(=O)(=O)c1ccc(Cl)c(NC(=O)COC(=O)/C=C/c2ccc3ccccc3n2)c1`, the figure is 1.53%; as for `CC(C)(C)c1ccc(C(=O)N2CCC(NC(=O)c3ccccc3)CC2)cc1`, -1.48%; as for `CN(CC(=O)Nc1ccccc1Br)C(=O)C1CCN(C(=O)c2ccc(Cl)cc2)CC1`, -50.1%.

Take `Cc1ccc(CNC(=O)C2CCN(c3nnc(N4CCCC4=O)s3)CC2)cc1`: the “hERG current change (%, negative = inhibition) at 10uM” value amounted to 14.4%. Under `COc1ccc2nc(Nc3nc(CSc4nnnn4-c4ccccc4)cc(=O)[nH]3)nc(C)c2c1` stands -42.1%. Under `COc1cccc(CN2CCN(CCCc3ccccc3)C(CCO)C2)c1OC` (centres unmarked) stands -48.6%; under `O=C1N(Cc2cccc(Cl)c2)C[C@@H]2C[C@@H](c3ccco3)N3CCC[C@@]123`, -25.9%; under `Cc1cc2c(cc1S(=O)(=O)Nc1cccc(F)c1)n(C)c(=O)c(=O)n2C`, -10.9%. Turning to `CCCCN(CC)CCNC(=O)c1cc2c(-c3ccccc3F)nn(C)c2s1`, the “hERG current change (%, negative = inhibition) at 10uM” value was -66.7%.

Take `Cc1ccccc1OCC(O)Cn1nnc2ccccc21` (centres unmarked): the “hERG current change (%, negative = inhibition) at 10uM” value was determined as 5.21%. In the case of `COc1ccc2ccccc2c1CN1CCN(Cc2ccccc2)CC1`, the “hERG current change (%, negative = inhibition) at 10uM” value is recorded as -2.66%. Under `COc1cccc(N/C(SCc2cccc([N+](=O)[O-])c2)=C(/C#N)C(N)=O)c1` stands -19.9%; under `Cc1cccc(CSCCNC(=O)c2ccc(N(C)S(=O)(=O)c3ccccc3)cc2)c1`, -4.05%; under `COc1ccc(CCNC(=S)N2CCN(S(=O)(=O)c3ccc(Cl)cc3)CC2)cc1`, 22%. Under `Cc1ccc(N2CC(C(=O)Nc3ccccc3C(=O)NC3CCCCC3)CC2=O)cc1C` (centres unmarked) stands -17.9%.

Regarding `CNCc1ccccc1OCc1ccccc1F.Cl`, the “hERG current change (%, negative = inhibition) at 10uM” value was -4.37%. Under `NS(=O)(=O)c1ccc(CCNC(=O)Cn2c(=O)c3cccn3c3cccnc32)cc1` stands 22.3%; under `O=C(Nc1ccccc1)N(CCCN1CCOCC1)Cc1cc2cc3c(cc2[nH]c1=O)OCCO3`, -2.99%.

With `C=COCCn1c(-c2nonc2N)nc2ccccc21`, the “hERG current change (%, negative = inhibition) at 10uM” value is -3.07%. In the case of `CCOc1cc(CN2CCCC(N3CCN(c4ccc(F)cc4)CC3)C2)ccc1OC` (centres unmarked), the “hERG current change (%, negative = inhibition) at 10uM” value is -62.7%. Consider `CC(=O)c1ccc(-n2c(CCC(=O)O)ccc2-c2cccs2)cc1`, for which the “hERG current change (%, negative = inhibition) at 10uM” value is -0.766%. For `Cc1sc2nc(CN3CCCC3)nc(N3CCN(S(=O)(=O)c4ccccc4)CC3)c2c1C`, the “hERG current change (%, negative = inhibition) at 10uM” value is given as -67%.

`NS(=O)(=O)c1ccc(N2CCN(CCOc3ccc(Cl)cc3)CC2)nc1`: the “hERG current change (%, negative = inhibition) at 10uM” value is listed as -69.8%.

For the molecule `Cc1ccccc1NC(=O)Cn1nnc2ccccc21`, the “hERG current change (%, negative = inhibition) at 10uM” value stood at -12%. As for `CN(C)S(=O)(=O)c1ccc(C(=O)Nc2nnc(-c3cccs3)o2)cc1`, the figure is 31.7%. Under `COc1ccc(C(=O)C2CCCN(S(=O)(=O)N(C)C)C2)c(C)c1` (centres unmarked) stands 0.683%; under `CN(C(=O)CSc1nnc(-c2ccco2)o1)C1CCCCC1`, -7.54%. On to `CCN(CC)CCN1C(=O)c2ccccc2NC1c1ccc(C)cc1` (centres unmarked), for which the “hERG current change (%, negative = inhibition) at 10uM” value was -66.1%.

For the molecule `CC1(C)CC(=O)N(CC(=O)O)c2ccccc2S1(=O)=O`, the “hERG current change (%, negative = inhibition) at 10uM” value is given as 3.52%. Consider `COc1ccc(C(=O)Nc2ccc3nc(N4CCCCC4)cc(C)c3c2)cc1OC`, for which the “hERG current change (%, negative = inhibition) at 10uM” value was -56.8%. For `Cc1c(CC(=O)N2CCN(C(=O)C3COc4ccccc4O3)CC2)c(=O)oc2cc(O)ccc12` (centres unmarked), the “hERG current change (%, negative = inhibition) at 10uM” value stood at -44.7%.

Consider `Cc1cc(C(=O)C(=O)N(C)C)c(C)n1-c1ccc(Cl)c(Cl)c1`, for which the “hERG current change (%, negative = inhibition) at 10uM” value is -28.9%. Under `Cc1nc2sccn2c(=O)c1S(=O)(=O)NCc1ccccc1` stands -2.53%; under `COC(=O)C(C)Oc1ccc2c(-c3cccc([N+](=O)[O-])c3)cc(=O)oc2c1` (centres unmarked), -25.8%; under `O=C(NCCN1C(=O)S/C(=C\c2cccnc2)C1=O)c1ccc([N+](=O)[O-])s1`, 5.15%. As for `COc1cc(SC)ccc1C(=O)Nc1ccc(Br)cn1`, the figure is 14.4%.

The record behind these values is publication PMC4336329 (PLoS ONE, 2015).
